This is part of a sample that, as a whole, favours compounds with a hit. Of some 83,000 tested, about 20% had one in any assay.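 Activity criterion: percent growth below 10, measured after cells in 96-well plates were exposed to a single compound concentration for 48 hours.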 The source made the active and inactive calls.
test system: SN12C renal; test: NCI-60 one-dose screen, 48 h (100 = growth as untreated, 0 = no growth, -100 = all killed); settings: 10 µM unless noted
Protocol: Growth inhibition of the SN12C human tumor cell line is measured as a screen for anti-cancer activity. Cells are grown in 96 well plates and exposed to the test compound for 48 hours. Compounds are tested at a single concentration, which is 10^-5 M for most compounds. The reported endpoint is percent growth (GI% or GIPRCNT), where numbers from 0 - 100% represent growth inhibition, and numbers from -100% - 0 represent cell death. For example, a value of 40 represents 60% growth inhibition. A value of 0 means no net growth occurred over the course of the experiment. A value of -40 indicates 40% of cells at the beginning of the experiment died by the end of the experiment. A value of -100 means all cells are dead at the end of the experiment.
NCI-60 Human Tumor Cell Lines Screen was performed using the standard one-dose NCI protocol, which is described in more detail at https://dtp.cancer.gov/discovery_development/nci-60/default.htm.
Compounds with GIPRCNT values below 10 were considered active. Activity score was based on GIPRCNT using the following formula: […]
Score is 0 for GIPRCNT values of 100 or above, 50 for GIPRCNT values of 0, and 100 for GIPRCNT values of -100.

Row | Compound | growth
1 | CCCCCCCC/C=C/CCCCCCCC1=NCC[N+]1(CCO)CCO | 76% (inactive)
2 | N#Cc1c(NC(=O)c2ccc(Br)cc2)sc2c1CCCC2 | 45.7% (inactive)
3 | COc1ccc(NC(=O)c2cccc(-c3cc(=O)c4c(O)c(OC)c(OC)cc4o3)c2)cc1 | 84.3% (inactive)
4 | COc1ccc2c(c1)/C(=C\c1sc(=S)[nH]c1O)C(C(=O)O)=N2 | 100% (inactive)
5 | COc1cc2c(cc1OC)-c1ccc3cc4c(cc3c1N(CCN(C)C)C2)OCO4 | 0.583% (active)
6 | CN(C)c1ccc(/C=C2\C=C(c3ccccc3)N(CCc3ccccc3)C2=O)cc1 | 89.8% (inactive)
7 | CC(C)c1ccc(C(=O)OC(=O)c2ccc(C(C)C)cc2)cc1 | 98.7% (inactive)
8 | CCNCCNc1cc(-c2ccc(F)cc2)c(C#N)c2nc3ccccc3n12 | 70.9% (inactive)
9 | CCN(CC)CCCNC(=O)c1ccc(N)cc1O | 101% (inactive)
10 | C(=C\c1nc2ccccc2[nH]1)/c1nc2ccccc2[nH]1 | 100% (inactive)
11 | c1ccc2c(c1)ncn2-c1nc2ccccc2n2c1nc1ccccc12 | 85.9% (inactive)
12 | CC(=O)c1ccc2c(c1)CCN2 | 96.7% (inactive)
13 | COC(=O)c1ccc2oc(NC(=O)c3ccc(N4CCOCC4)c([N+](=O)[O-])c3)nc2c1 | 87.3% (inactive)
14 | COc1ccc(/C(C)=C(\c2ccc(Cl)cc2)c2ccc(OCCN3CCCC3)cc2)cc1F | 51.6% (inactive)
15 | CC(C)CCC[C@@H](C)[C@H]1CCC2C3=CCn4c(=O)ccc(=O)n4C3CC[C@@]21C (stereo not given in full) | -97.7% (active)
16 | O=C(CC12CC3CC(CC(C3)C1)C2)NCCOCCOCCNC(=O)c1cc2c(o1)C(=O)c1ccccc1C2=O | -96.3% (active)
17 | O=C1C(Cl)C(c2ccccc2Cl)N1n1cnnc1 (stereo not given) | 100% (inactive)
18 | O=c1[nH]nc(-c2ccc(Cl)cc2)cc1Cc1ccccc1 | 103% (inactive)
19 | CCCCCCCCCCCCCCCCCC1=NCCN1C(=O)OCCO | 32.7% (inactive)
20 | CCCCCCN(CCCCCC)CC(O)c1cccc2ccc(Cl)cc12 (stereo not given) | 72.8% (inactive)

Row | Compound | growth
21 | NS(=O)(=O)Oc1ccc(NC(=O)C23CC4CC(CC(C4)C2)C3)cc1Cl | 90.6% (inactive)
22 | CSc1nc2sc3cc(Cl)ccc3n2c(=N)c1C#N | 89.5% (inactive)
23 | C=C1C(=O)O[C@H]2[C@H]1CC/C(C(=O)NCCCCCCCCNC(=O)/C1=C/CC[C@@]3(C)O[C@H]3[C@H]3OC(=O)C(=C)[C@@H]3CC1)=C\CC[C@@]1(C)O[C@@H]21 | 76.2% (inactive)
24 | Clc1ccc2c(NCCCN3CCN(c4nc(N5CCOCC5)nc5ccccc45)CC3)ccnc2c1 | 45.9% (inactive)
25 | Cc1c(Cl)cccc1NS(=O)(=O)c1ccccc1 | 103% (inactive)
26 | C=C(C)[C@@H]1CC[C@]2(CNCCO)CC[C@]3(C)[C@H](CC[C@@H]4[C@@]5(C)CCC(N)[C@@](C)(CO)[C@@H]5CC[C@]43C)[C@@H]12 (stereo not given in full) | -11.4% (active)
27 | COc1ccc(-c2nnc(SCC(=O)NC3=NN=C(c4ccccc4)CS3)o2)cc1 | 99.8% (inactive)
28 | O=c1[nH]c(=O)n(C2CC(O)C(CO)O2)cc1CO (stereo not given) | 76.2% (inactive)
29 | CC(C)n1nc(C#Cc2cccc3cc(-c4cccc(C(F)(F)F)c4)ncc23)c2c(N)ncnc21 | 86.1% (inactive)
30 | CC(C)(O)c1cccc(F)c1 | 94.7% (inactive)
31 | Nc1nc(Nc2ccc(Cl)cc2)nn1S(=O)(=O)c1ccc(-c2ccc(F)cc2)cc1 | 83.2% (inactive)
32 | CCCCN(CCCC)CCCn1c(=O)c2sc3ncccc3c2n2nnc(-c3ccccc3)c12 | 99.3% (inactive)
33 | N#C/C=C(\c1ccc([N+](=O)[O-])cc1)n1nnc2cc(Cl)c(Cl)cc21 | -20.1% (active)
34 | N#Cc1c(NC(=O)c2cccc(C(F)(F)F)c2)sc2c1CCC(=O)C2 | 4.55% (active)
35 | N#Cc1cccc(-c2nc3ccccn3c2NCCN2CCOCC2)c1 | 96% (inactive)
36 | Cc1ccc(-n2nnc(C3=NCCc4c3[nH]c3ccc(Cl)cc43)c2C)cc1 | 81.6% (inactive)
37 | NC(N)=N/N=C/c1ccc(Br)cc1 | 62.1% (inactive)
38 | CCOC(=O)c1c2c(c(C)n1C)-c1nn(Cc3ccc(OC)cc3)cc1CC2 | 92.5% (inactive)
39 | CC(C)OC(=O)OCOP(=O)(OCOC(=O)OC(C)C)C1CCCN(O)C1=O (stereo not given) | 5.75% (active)
40 | COC(=O)[C@]12CC[C@@H](C)[C@H](C)[C@@H]1C1=CC[C@@H]3[C@@]4(C)C(C=O)=C[C@@](C)(CO)C4=CC[C@@]3(C)[C@]1(C)CC2 | 37.6% (inactive)

From PubChem BioAssay (NCI)
